# Measurements as given in PubChem BioAssay.
# Active and inactive are the calls of the source. Unless noted, the rule behind the calls is not given here.
# Legend:
# [1] = inhibitors of CD8+ T cell-vesicle binding, pilot screen, LFA-1/ICAM-1 modulator project, MLPCN validation set, flow cytometry (AID 2523;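 active = response below a set limit, under 55% cells CD8-positive and vesicle-bound, and CD8 cells' 90th-percentile brightness under 279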;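 for vesicle binding response: mean PE anti-B7-1 fluorescence of CD8+ cells relative to row control; 100% = QL9-loaded vesicles with DMSO vehicle in the same plate row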); conditions: 2C mouse CD8+ T cells, at 7 µM, stronger effect = lower value; double positive events: measured here: CD8+/vesicle+ event percentage
# [2] = target: Integrin beta-1 (Homo sapiens) + Integrin alpha-4 (Homo sapiens) (UniProt P13612+P05556); experiment: inhibition of HUTS-21 binding to VLA-4, pilot screen, VLA-4 allosteric modulator project, U937 cells, HUTS-21 mAb, flow cytometry, validation set (AID 2674;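 active = inhibition above 50%, about 3 SD of the validation set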;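 note: antibody binding induced by the VLA-4 ligand LDV present at three times its Kd; 0% = LDV ligand with antibody and no compound and 100% = antibody without LDV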); conditions: HUTS-21 LIBS mAb binding, at 6.7 µM, stronger effect = higher value
# Sequence of Integrin beta-1 (Homo sapiens) + Integrin alpha-4 (Homo sapiens) (P05556 whole entry, looked up): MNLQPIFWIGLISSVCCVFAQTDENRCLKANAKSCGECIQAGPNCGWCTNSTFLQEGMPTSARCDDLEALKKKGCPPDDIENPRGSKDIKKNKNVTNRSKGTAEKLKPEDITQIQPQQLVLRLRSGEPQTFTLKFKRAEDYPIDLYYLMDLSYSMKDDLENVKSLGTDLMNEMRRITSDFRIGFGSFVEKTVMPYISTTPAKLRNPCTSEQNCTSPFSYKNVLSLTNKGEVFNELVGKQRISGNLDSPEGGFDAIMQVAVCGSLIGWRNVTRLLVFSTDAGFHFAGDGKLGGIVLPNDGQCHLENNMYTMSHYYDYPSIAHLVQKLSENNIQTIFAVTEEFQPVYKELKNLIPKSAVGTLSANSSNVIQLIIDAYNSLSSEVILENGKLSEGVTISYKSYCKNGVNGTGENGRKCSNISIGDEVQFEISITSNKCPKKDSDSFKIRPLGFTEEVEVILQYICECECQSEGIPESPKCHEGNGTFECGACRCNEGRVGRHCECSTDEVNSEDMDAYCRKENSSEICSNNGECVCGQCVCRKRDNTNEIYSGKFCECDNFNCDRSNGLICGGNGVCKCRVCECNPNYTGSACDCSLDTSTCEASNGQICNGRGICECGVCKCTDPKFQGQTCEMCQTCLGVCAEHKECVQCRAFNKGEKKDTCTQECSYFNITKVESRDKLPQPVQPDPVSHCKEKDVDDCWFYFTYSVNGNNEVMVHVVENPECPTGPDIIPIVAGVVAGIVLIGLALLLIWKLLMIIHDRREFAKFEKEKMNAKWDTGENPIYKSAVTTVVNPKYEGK
# Sequence of Integrin beta-1 (Homo sapiens) + Integrin alpha-4 (Homo sapiens) (P13612 whole entry, looked up): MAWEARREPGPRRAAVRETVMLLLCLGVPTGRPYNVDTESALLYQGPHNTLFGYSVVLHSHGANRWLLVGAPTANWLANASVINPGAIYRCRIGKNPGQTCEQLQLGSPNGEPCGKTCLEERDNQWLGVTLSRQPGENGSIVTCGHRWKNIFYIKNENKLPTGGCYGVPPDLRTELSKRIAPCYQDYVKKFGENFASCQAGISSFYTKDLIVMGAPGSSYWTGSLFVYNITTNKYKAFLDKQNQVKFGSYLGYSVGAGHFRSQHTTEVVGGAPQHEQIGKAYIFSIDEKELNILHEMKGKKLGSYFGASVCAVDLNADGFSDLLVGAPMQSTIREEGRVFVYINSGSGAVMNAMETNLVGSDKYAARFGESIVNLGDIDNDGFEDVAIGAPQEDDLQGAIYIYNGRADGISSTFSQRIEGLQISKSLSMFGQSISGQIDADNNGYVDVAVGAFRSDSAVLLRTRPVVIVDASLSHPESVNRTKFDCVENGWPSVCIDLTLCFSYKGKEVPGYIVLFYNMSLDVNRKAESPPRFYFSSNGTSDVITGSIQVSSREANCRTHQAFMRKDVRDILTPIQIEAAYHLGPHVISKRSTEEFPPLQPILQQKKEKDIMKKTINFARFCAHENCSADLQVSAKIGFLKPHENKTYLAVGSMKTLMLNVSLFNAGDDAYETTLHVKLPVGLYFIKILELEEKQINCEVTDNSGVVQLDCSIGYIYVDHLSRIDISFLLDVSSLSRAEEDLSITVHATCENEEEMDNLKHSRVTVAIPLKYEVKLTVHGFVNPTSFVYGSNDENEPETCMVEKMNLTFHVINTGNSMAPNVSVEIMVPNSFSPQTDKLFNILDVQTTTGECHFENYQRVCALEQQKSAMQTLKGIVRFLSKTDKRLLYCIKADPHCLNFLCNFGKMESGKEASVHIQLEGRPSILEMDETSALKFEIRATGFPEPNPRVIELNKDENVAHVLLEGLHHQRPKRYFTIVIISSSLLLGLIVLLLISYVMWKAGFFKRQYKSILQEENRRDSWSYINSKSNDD
# [3] = superoxide lowering in aged yeast cells, pilot screen, validation compound set (AID 2706;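 active = superoxide response below 65% of plate, a cut near 3 SD across the whole screen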;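 note: yeast exposed to compound for one week at 30 degrees C before staining; 100% = mean of all compound wells on the same plate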); conditions: S. cerevisiae aging, superoxide DHE fluorescence; at 10 µM; stronger effect = lower value
# [4] = target: Beta-adrenergic receptor kinase 1 (Homo sapiens) (UniProt P25098); experiment: GRK2 binders displacing RNA aptamer, biochemical, validation, human GRK2, bead flow cytometry (AID 488806;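 active = aptamer binding inhibition above 30%, about 3 SD of noise from non-fluorescent compounds; inactive = inhibition at or below 30%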); conditions: bead-bound GRK2, FAM-aptamer displacement, at 10 µM, stronger effect = higher value
# [5] = target: Beta-2 adrenergic receptor (Homo sapiens) (UniProt P07550); experiment: beta2AR agonists driving receptor internalization, pilot screen, cell-based, FAP fluorogen, flow cytometry, validation set (AID 504459;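 active = percent response above 42, roughly 3 SD of non-fluorescent test compounds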;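 note: agonist-driven loss of surface beta2AR via internalization measured by FAP dye flow cytometry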); conditions: Am2.2-beta2AR cells, FAP surface receptor flow cytometry; at 10 µM; stronger effect = higher value
# Sequence of Beta-2 adrenergic receptor (Homo sapiens) (P07550 whole entry, looked up): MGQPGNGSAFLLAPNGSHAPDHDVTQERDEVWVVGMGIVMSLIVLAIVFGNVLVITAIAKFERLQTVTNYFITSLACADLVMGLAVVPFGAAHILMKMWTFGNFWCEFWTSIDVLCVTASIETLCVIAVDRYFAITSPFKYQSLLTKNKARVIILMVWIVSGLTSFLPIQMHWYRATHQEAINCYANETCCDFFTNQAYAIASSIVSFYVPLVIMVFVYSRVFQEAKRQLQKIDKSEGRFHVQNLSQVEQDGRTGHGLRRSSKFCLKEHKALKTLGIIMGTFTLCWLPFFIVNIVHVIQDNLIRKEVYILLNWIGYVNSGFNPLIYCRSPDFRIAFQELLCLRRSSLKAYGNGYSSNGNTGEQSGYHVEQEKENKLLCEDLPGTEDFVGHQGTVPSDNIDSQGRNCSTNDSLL
# [6] = target: AP-2 complex subunit beta (Homo sapiens) (UniProt P63010); experiment: inhibitors of arrestin peptide binding to AP2, pilot screen, biochemical, validation set, GST-AP2 beads, flow cytometry (AID 504541;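 active = inhibition above 54%, about 3 SD of non-fluorescent compounds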;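 note: AP2 carries R879A mutation and is captured from E. coli lysate; bead-bound FITC arrestin peptide fluorescence measuring arrestin peptide binding to AP2; 0% = DMSO wells and 100% = excess unlabeled arrestin peptide control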); conditions: FITC arrestin peptide, at 10 µM, stronger effect = higher value
# Sequence of AP-2 complex subunit beta (Homo sapiens) (P63010 whole entry, looked up, one chain of several): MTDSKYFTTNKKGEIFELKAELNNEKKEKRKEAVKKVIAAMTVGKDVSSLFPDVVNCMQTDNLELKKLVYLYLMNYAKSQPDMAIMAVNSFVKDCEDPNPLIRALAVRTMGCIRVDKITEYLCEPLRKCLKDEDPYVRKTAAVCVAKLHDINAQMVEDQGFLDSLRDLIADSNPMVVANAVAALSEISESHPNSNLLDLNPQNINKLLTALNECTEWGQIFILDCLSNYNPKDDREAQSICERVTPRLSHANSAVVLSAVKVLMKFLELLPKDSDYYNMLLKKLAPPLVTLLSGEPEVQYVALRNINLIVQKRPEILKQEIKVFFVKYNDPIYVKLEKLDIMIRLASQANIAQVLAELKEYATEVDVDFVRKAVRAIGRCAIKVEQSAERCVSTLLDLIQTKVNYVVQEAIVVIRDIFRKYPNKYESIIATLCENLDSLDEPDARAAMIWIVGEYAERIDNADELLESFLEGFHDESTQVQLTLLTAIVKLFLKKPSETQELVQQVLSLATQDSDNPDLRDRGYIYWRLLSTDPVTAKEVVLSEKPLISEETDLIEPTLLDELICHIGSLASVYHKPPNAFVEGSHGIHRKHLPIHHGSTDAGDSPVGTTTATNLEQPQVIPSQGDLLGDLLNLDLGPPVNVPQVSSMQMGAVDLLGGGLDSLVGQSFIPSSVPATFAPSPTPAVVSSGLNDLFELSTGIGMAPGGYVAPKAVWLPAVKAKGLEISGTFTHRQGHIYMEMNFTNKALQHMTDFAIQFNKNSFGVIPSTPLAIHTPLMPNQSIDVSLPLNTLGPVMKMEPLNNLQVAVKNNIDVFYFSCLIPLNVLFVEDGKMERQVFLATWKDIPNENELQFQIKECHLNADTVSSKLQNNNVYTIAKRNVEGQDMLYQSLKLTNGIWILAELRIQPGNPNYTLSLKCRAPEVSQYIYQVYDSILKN
# [7] = yeast V-ATPase proton transport modulators, S. cerevisiae, pHLuorin, HTS validation (AID 504600; in the data active = response above about 15%;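 note: plate controls were DMSO for no effect and reference compound for full effect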); conditions: S. cerevisiae pHLuorin cytosolic pH, at 10 µM, stronger effect = higher value
# [8] = system: anti-desmoglein-3 scFv antibody binding to human DSG3; experiment: inhibitors of anti-DSG3 scFv binding to DSG3, pilot screen, biochemical, validation compound set, bead-based, flow cytometry (AID 588368;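 active = binding below the plate cutoff, the plate median minus 3 SD, with a reading above zero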;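 note: signal is the median channel fluorescence of bead-bound GFP antibody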); conditions: Protein G beads, DSG3-Fc, scFv-GFP binding, at 10 µM, stronger effect = lower value
# [9] = system: Botulinum neurotoxin type F light chain protease (Clostridium botulinum); experiment: Botulinum neurotoxin type F light chain protease inhibition, multiplex microsphere flow cytometry, validation set (AID 588459); conditions: multiplex microsphere protease substrate cleavage assay, at 10 µM, stronger effect = higher value
# [10] = target: Botulinum neurotoxin type A (Clostridium botulinum) (UniProt P0DPI0); experiment: BoNT/A light chain protease inhibitors, biochemical, multiplex microsphere flow cytometry, validation set (AID 588460); conditions: at 10 µM, stronger effect = higher value
# [11] = target: Lethal factor (Bacillus anthracis) (UniProt P15917); experiment: Lethal factor protease inhibitors, Bacillus anthracis, multiplex microsphere cleavage assay, validation set (AID 588461); conditions: flow cytometry, at 10 µM, stronger effect = higher value
# Sequence of Lethal factor (Bacillus anthracis) (P15917 whole entry, looked up): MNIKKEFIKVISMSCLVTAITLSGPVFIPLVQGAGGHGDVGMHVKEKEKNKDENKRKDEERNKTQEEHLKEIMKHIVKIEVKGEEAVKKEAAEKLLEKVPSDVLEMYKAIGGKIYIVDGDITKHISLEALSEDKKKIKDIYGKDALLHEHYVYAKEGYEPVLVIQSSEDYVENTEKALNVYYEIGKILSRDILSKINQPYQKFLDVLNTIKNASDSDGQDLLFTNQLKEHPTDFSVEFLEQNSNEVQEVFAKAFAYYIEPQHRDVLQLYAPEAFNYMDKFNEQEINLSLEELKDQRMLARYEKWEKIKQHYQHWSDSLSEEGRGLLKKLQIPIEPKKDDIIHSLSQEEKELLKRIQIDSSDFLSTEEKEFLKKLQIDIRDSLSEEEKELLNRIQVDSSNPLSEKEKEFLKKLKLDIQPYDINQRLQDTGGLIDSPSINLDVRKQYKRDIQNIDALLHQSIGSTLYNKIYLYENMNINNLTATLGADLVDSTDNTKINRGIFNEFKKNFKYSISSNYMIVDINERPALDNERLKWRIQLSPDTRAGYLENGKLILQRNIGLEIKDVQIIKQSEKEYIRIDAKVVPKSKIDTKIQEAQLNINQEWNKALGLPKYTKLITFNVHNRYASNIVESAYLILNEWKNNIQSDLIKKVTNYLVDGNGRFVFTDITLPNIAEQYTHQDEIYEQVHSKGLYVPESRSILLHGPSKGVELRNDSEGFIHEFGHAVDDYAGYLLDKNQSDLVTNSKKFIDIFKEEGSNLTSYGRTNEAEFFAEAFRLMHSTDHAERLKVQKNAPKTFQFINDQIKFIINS
# [12] = inhibitors of fungal efflux pumps CDR1, CDR2, MDR1, pilot screen, validation compound set, multiplex, phenotypic (AID 588506;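 active = efflux inhibition above 0.42, the validation set average plus 4 SD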;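 note: Nile Red retained in cells so higher fluorescence means more efflux inhibition; 0 = negative control wells and 1 = enniatin B 25 µM full block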); conditions: S. cerevisiae pump-expressing triplex, Nile Red efflux flow cytometry; at 10 µM; stronger effect = higher value
# [13] = target: ATP-binding cassette sub-family B member 6 (Homo sapiens) (UniProt Q9NP58); experiment: ABCB6 transporter inhibitors, pilot screen, K562-ABCB6 cells, flow cytometry, validation set (AID 588550;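 active = inhibition above the screen-wide mean plus 3 SD, about 51%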;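 note: 0% = DMSO wells and 100% = benzethonium chloride 70 µM positive control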); conditions: K562-ABCB6 porphyrin accumulation, 1 h, at 10 µM, stronger effect = higher value
# Sequence of ATP-binding cassette sub-family B member 6 (Homo sapiens) (Q9NP58 whole entry, looked up): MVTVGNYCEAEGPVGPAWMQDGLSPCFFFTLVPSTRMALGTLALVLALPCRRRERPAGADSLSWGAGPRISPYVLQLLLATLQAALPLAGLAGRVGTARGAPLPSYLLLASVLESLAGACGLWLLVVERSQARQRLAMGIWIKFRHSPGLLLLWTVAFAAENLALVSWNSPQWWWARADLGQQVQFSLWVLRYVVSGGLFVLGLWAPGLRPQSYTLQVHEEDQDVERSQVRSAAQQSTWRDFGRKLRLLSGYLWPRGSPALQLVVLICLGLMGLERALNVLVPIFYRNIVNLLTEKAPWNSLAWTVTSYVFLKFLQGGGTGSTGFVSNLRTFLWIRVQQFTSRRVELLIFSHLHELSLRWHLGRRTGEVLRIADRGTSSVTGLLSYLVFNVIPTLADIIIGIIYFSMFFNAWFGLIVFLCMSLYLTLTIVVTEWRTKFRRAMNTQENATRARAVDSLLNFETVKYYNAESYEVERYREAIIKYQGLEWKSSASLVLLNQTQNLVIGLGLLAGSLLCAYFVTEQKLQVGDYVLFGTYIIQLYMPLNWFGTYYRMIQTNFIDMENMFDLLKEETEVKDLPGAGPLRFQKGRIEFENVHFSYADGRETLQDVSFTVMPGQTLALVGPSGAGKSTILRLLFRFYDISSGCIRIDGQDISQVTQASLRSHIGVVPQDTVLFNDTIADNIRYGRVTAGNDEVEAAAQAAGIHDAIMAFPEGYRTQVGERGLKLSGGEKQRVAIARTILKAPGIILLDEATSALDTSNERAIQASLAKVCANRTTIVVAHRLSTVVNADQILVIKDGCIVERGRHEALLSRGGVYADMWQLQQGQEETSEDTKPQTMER
# [14] = promoters of myeloid differentiation in arrested cells, primary screen, cell-based, GFP/MAC1 double positive, flow cytometry, validation set (AID 588685;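 active = differentiation response of at least 50%, scaled between solvent and reference control, from cells with both markers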;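 note: compound exposure lasts four days before antibody staining and flow analysis; 0% = DMSO wells and 100% = 5 µM fulvestrant positive control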); conditions: ER-HoxA9 marrow cells, stronger effect = higher value
# [15] = RPL19A-GFP modulators, yeast TOR pathway, confirmation, cell-based, S. cerevisiae, flow cytometry, cherry picks, mother/daughter gates (AID 2270;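 active = GFP response below 50% of the DMSO control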); conditions: S. cerevisiae RPL19A-GFP strain, 3 h, at 10 µM, stronger effect = lower value, 100 = same GFP as DMSO wells
# [16] = LAP4-GFP expression modulators in yeast, confirmation, cell-based, cherry picks, flow cytometry, mother/daughter gates (AID 2271;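 active = GFP response above 150% of the DMSO control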;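 note: ratio of sample to DMSO plate mean so 100% equals DMSO level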); conditions: S. cerevisiae LAP4-GFP strain, 3 h, at 10 µM, stronger effect = higher value
# [17] = modulators of CIT2-GFP expression in yeast, confirmation, S. cerevisiae, GFP fusion, cherry picks, mother/daughter gates (AID 2274;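 active = GFP response above 150% of the DMSO level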); conditions: S. cerevisiae CIT2-GFP strain, flow cytometry, 3 h, at 10 µM, stronger effect = higher value
# [18] = measured here: daughter cell gate
# [19] = measured here: mother cell gate
structure (smiles),measurement,setting,value
CC(=O)Nc1cc([As](=O)(O)O)ccc1O,double positive events,[1],62.8%
same,vesicle binding response,[1],170% (inactive)
same,inhibition,[2],0.59% (inactive)
same,superoxide response (% of plate),[3],92.8% (inactive)
same,aptamer binding inhibition,[4],0% (inactive)
same,response,[5],-23.7% (inactive)
same,inhibition,[6],-6.36% (inactive)
same,response,[7],1.26% (inactive)
same,binding (% of control),[8],101% (inactive)
same,inhibition,[9],1% (inactive)
same,inhibition,[10],-1.3% (inactive)
same,inhibition,[11],5.5% (inactive)
same,efflux inhibition (fraction of control),[12],0 (inactive)
same,inhibition,[13],6% (inactive)
same,differentiation response,[14],-0.06% (inactive)
C[C@]12CCC(=O)C=C1CC[C@@H]1[C@@H]2C(=O)C[C@]2(C)C(=O)CC[C@@H]12,double positive events,[1],61%
same,vesicle binding response,[1],259% (inactive)
same,inhibition,[2],6.55% (inactive)
same,superoxide response (% of plate),[3],76.3% (inactive)
same,aptamer binding inhibition,[4],3% (inactive)
same,response,[5],-22.9% (inactive)
same,inhibition,[6],0.49% (inactive)
same,response,[7],-0.42% (inactive)
same,binding (% of control),[8],99.9% (inactive)
same,inhibition,[9],-1.7% (inactive)
same,inhibition,[10],1% (inactive)
same,inhibition,[11],-4.7% (inactive)
same,efflux inhibition (fraction of control),[12],0.12 (inactive)
same,inhibition,[13],-30% (inactive)
same,differentiation response,[14],5.85% (inactive)
CCC(C)N1C(=O)/C(=C\c2cnc(N(C)C)nc2)C(=O)NC1=S (configuration not stated),GFP response vs DMSO,[15],104% (inactive)
same,GFP response vs DMSO,[15]; [18],98.4%
same,GFP response vs DMSO,[15]; [19],93.8%
same,GFP response relative to DMSO,[16],97.4% (inactive)
same,"GFP response, % of DMSO",[17],106% (inactive)
same,"GFP response, % of DMSO",[17]; [18],114%
same,"GFP response, % of DMSO",[17]; [19],90.2%
Clc1ccc(COC(Cn2ccnc2)c2ccc(Cl)cc2Cl)c(Cl)c1 (configuration not stated),double positive events,[1],71.9%
same,vesicle binding response,[1],306% (inactive)
same,inhibition,[2],-1.12% (inactive)
same,superoxide response (% of plate),[3],76.7% (inactive)
same,aptamer binding inhibition,[4],4% (inactive)
same,response,[5],-12.4% (inactive)
same,inhibition,[6],-8.06% (inactive)
same,response,[7],75% (active)
same,binding (% of control),[8],104% (inactive)
same,inhibition,[9],0.4% (inactive)
same,inhibition,[10],-0.5% (inactive)
same,inhibition,[11],-5.1% (inactive)
same,efflux inhibition (fraction of control),[12],0.33 (inactive)
same,inhibition,[13],5% (inactive)
same,differentiation response,[14],-1.05% (inactive)
